Experimental data reported in the supplement of paper PMC4206461.

test system: Pseudomonas aeruginosa PA14 wild type; assay: respiration area under curve with compound as sole nitrogen source, 24 h (OmniLog AUC (arbitrary units)); higher = more respiration / better utilisation as nitrogen source, active = 2000 or more
Experimental: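 Biolog Phenotype MicroArray plates PM6-PM8: each di/tripeptide is the sole nitrogen source (IF-0 medium with succinate/ferric citrate and dye mix A). Tetrazolium reduction was read in the OmniLog every 15 min for 24 h at 37°C and summarised as area under the respiration curve (arbitrary units). The paper counts values below 2000 as no respiration and above 8000 as solid respiration. Replicate datasets are averaged.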

Respiration area under curve, active:
N[C@@H](Cc1ccccc1)C(=O)N[C@@H](CCC(=O)O)C(=O)O (plate: PM8) 2920
CC[C@H](C)[C@H](N)C(=O)N[C@H](C(=O)O)[C@@H](C)CC (plate: PM6) 2030
CC[C@H](C)[C@H](NC(=O)[C@@H](N)Cc1ccccc1)C(=O)O (plate: PM7) 8390
NCC(=O)N[C@@H](CC(=O)O)C(=O)O (plate: PM8) 5610
N[C@@H](CO)C(=O)N[C@@H](CO)C(=O)O (plate: PM7) 8860
NC(N)=NCCC[C@H](NC(=O)[C@@H](N)Cc1c[nH]c2ccccc12)C(=O)O (plate: PM7) 13500
NCC(=O)NCC(=O)O (plate: PM6) 3270
C[C@H](N)C(=O)N[C@@H](C)C(=O)O (plate: PM6) 8430
CC(C)C(N)C(=O)NC(CO)C(=O)O (stereo not given) (plate: PM8) 9530
C[C@H](N)C(=O)N[C@@H](Cc1ccc(O)cc1)C(=O)O (plate: PM6) 6830
CC(C)[C@H](N)C(=O)NCC(=O)O (plate: PM7) 9460
CSCCC(NC(=O)C(N)CC(C)C)C(=O)O (stereo not given) (plate: PM6) 3040
CC(C)CC(N)C(=O)NC(CC(=O)O)C(=O)O (stereo not given) (plate: PM6) 7510
N[C@@H](Cc1ccccc1)C(=O)N[C@@H](Cc1ccc(O)cc1)C(=O)O (plate: PM8) 2350
NC(=O)CC[C@H](N)C(=O)NCC(=O)O (plate: PM6) 7270
O=C(O)CNC(=O)[C@@H]1CCCN1 (plate: PM7) 10100
O=C(O)[C@H](Cc1ccc(O)cc1)NC(=O)[C@@H]1CCCN1 (plate: PM7) 12200
O=C(O)[C@H](CO)NC(=O)[C@@H]1CCCN1 (plate: PM8) 8750
NC(=O)C[C@H](NC(=O)[C@@H]1CCCN1)C(=O)O (plate: PM8) 12900
C[C@@H](O)[C@H](N)C(=O)N[C@@H](CCC(N)=O)C(=O)O (plate: PM8) 12100
NCC(=O)N[C@@H](CO)C(=O)O (plate: PM6) 7870
CC[C@H](C)[C@H](NC(=O)[C@@H]1CCCN1)C(=O)O (plate: PM8) 7540
CC(C)CC(N)C(=O)NC(Cc1c[nH]c2ccccc12)C(=O)O (stereo not given) (plate: PM7) 8750
CC[C@H](C)[C@H](N)C(=O)N[C@H](C(=O)O)C(C)C (plate: PM6) 6570
CC(C)[C@H](N)C(=O)N[C@@H](CCCN=C(N)N)C(=O)O (plate: PM7) 14300
CC(C)[C@H](N)C(=O)N[C@@H](CCC(=O)O)C(=O)O (plate: PM8) 5380
CC(C)C[C@H](N)C(=O)N[C@@H](C)C(=O)O (plate: PM6) 9330
CC[C@H](C)[C@H](NC(=O)[C@@H](N)Cc1ccc(O)cc1)C(=O)O (plate: PM8) 6790
NC(CO)C(=O)NC(CCC(=O)O)C(=O)O (stereo not given) (plate: PM8) 5470
N[C@@H](Cc1ccccc1)C(=O)NCC(=O)O (plate: PM7) 7630
C[C@H](NC(=O)[C@@H](N)CCCN=C(N)N)C(=O)O (plate: PM6) 9790

Respiration area under curve, inactive:
O=C(O)[C@H](Cc1c[nH]c2ccccc12)NC(=O)[C@@H]1CCCN1 (plate: PM8) 1260
C[C@H](O)[C@@H](NC(=O)CN)C(=O)O (plate: PM8) 0
CC[C@H](C)[C@H](N)C(=O)N[C@@H](Cc1c[nH]c2ccccc12)C(=O)O (plate: PM6) 1090
CSCC[C@H](N)C(=O)N[C@@H](Cc1ccc(O)cc1)C(=O)O (plate: PM8) 1560
O=C(O)[C@@H]1C[C@@H](O)CN1C(=O)[C@@H]1CCCN1 (plate: PM7) 0
N[C@@H](CCC(=O)O)C(=O)N[C@@H](CCC(=O)O)C(=O)O (plate: PM6) 248
NCC(=O)N[C@H](CC(=O)O)C(=O)O (plate: PM8) 0.2
CSCC[C@H](NC(=O)[C@@H](N)Cc1ccccc1)C(=O)O (plate: PM8) 1220
N[C@@H](CCC(=O)O)C(=O)N[C@@H](CC(=O)O)C(=O)O (plate: PM6) 12
